What all share (assay): qHTS profiling for inhibitors of Plasmodium falciparum proliferation (AID 504749); note: nearly all actives have a fitted effect of over 60% in size
What all share (conditions): P. falciparum in erythrocytes, SYBR Green DNA, 72 h; series mostly up to 28.7 µM
In general terms: In qHTS, concentration-response curves come from the screen itself.

One assay has as its system 7G8. Put shortly: (§1)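 Three-day growth assay of blood-stage parasites in erythrocytes (0.3% parasitemia, 2.5% hematocrit) at 37 C, 5% CO2, quantified by SYBR Green DNA staining after overnight detergent lysis.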
The next assay concerns AA1029. Put shortly: as §1
Another assay deals with AS120. Put shortly:
as §1

Another assay has as its system ATS189. Put shortly: as §1
The test system of a further assay is ATS95. Put shortly:
as §1

The subject of the next assay is C2A. Put shortly: as §1
The subject of a further assay is CP185. Put shortly: as §1
Another assay deals with CP191. Put shortly:
as §1

A further assay concerns CP192. Put shortly: as §1
In the next assay the test system is CP194. Put shortly:
as §1

In the next assay the test system is CP201. Put shortly:
as §1

A further assay concerns CP211. Put shortly:
as §1

The next assay has as its system CP215. Put shortly:
as §1

The test system of another assay is CP217. Put shortly: as §1
Another assay concerns CP237. Put shortly: as §1
The subject of the next assay is CP238. Put shortly:
as §1

In the next assay the test system is CP247. Put shortly:
as §1

A further assay concerns CP250. Put shortly:
as §1

A further assay has as its system CP252. Put shortly:
as §1

In another assay the test system is CP203. Put shortly:
as §1

Inconclusive results are not listed. Activity calls are given as the source filed them. Calls come from the whole dose curve; as a rule, active = well fitted inhibition curve with a large enough effect; inconclusive = small, poorly fitted or top-dose-only effect; inactive = flat fitted curve, though single readings scatter.
Potency is the fitted concentration of half-maximal effect.

Turning to `[O-][N+](=Nc1ccccc1)c1ccccc1`, the Potency result with 7G8, with AA1029, in the assay with AS120, in the assay with ATS189, with ATS95 and in the assay on C2A was “inactive” each time. For the same molecule, the Potency result in the assay with CP185, in the assay on CP191, in the assay on CP192, in the assay with CP194, in the assay on CP201 and with CP211 was “inactive” in each case. Also, the Potency result in the assay with CP215, in the assay with CP217, in the assay with CP237, in the assay on CP238, in the assay with CP247 and in the assay on CP250 was “inactive” in each case. Also, the Potency result with CP252 is “inactive”.

For the molecule `CC(C)NCC(O)COc1ccccc1-n1cccc1` (stereo not given), the Potency in the assay on 7G8 is 7.08 µM (active). In addition, the Potency entry in the assay with AA1029, with AS120, in the assay on ATS189, with ATS95, with C2A and in the assay with CP185 was “inactive” in each case. Also, the Potency entry in the assay on CP191, with CP192, in the assay with CP194, in the assay with CP201, in the assay with CP203 and with CP211 was “inactive” throughout. The Potency entry in the assay on CP215, with CP217, in the assay with CP238, in the assay on CP247, in the assay on CP250 and in the assay with CP252 was “inactive” in each case.

On to `O=C(OC1C[C@@H]2CC3C[C@H](C1)N2CC3=O)c1c[nH]c2ccccc12` (stereo not given in full), for which, in the assay with 7G8, the Potency was 11.2 µM (active). Besides, the Potency entry with AA1029, in the assay with AS120, in the assay on ATS189, with ATS95, in the assay with C2A and with CP185 was “inactive” in each case. Besides, the Potency entry in the assay with CP191, with CP192, in the assay with CP194, with CP201, in the assay with CP203 and in the assay with CP215 was “inactive” throughout. The Potency result in the assay on CP217, with CP237, in the assay on CP238, in the assay with CP247, in the assay on CP250 and with CP252 was “inactive” throughout.

Regarding `COc1ccc(/C=N/NC(=O)c2ccncc2)c(C(=O)O)c1OC`, the Potency entry in the assay on 7G8, in the assay with AA1029, with AS120, in the assay on ATS189, with ATS95 and with C2A was “inactive” in each case. Further, the Potency entry in the assay with CP185, in the assay on CP191, in the assay with CP192, with CP194, in the assay on CP203 and in the assay on CP211 was “inactive” in each case. The Potency result in the assay on CP215, in the assay with CP217, in the assay with CP237, in the assay on CP238, in the assay with CP247 and with CP250 was “inactive” each time. The Potency result with CP252 is “inactive”.

In the case of `O=C(O)CCC(=O)c1ccc(-c2ccccc2)cc1`, the Potency entry in the assay on 7G8, with AA1029, in the assay with AS120, in the assay on ATS189, with ATS95 and with C2A was “inactive” throughout. The Potency result in the assay on CP185, in the assay with CP191, in the assay with CP192, with CP194, in the assay with CP201 and in the assay on CP203 was “inactive” throughout. Further, the Potency result in the assay with CP211, in the assay with CP217, with CP237, in the assay on CP238, in the assay with CP247 and with CP250 was “inactive” in each case. Moreover, the Potency result in the assay on CP252 was “inactive”.

With `C[C@H](CCCC(C)(C)O)[C@H]1CC[C@H]2[C@@H]3CC=C4C[C@@H](O)CC[C@]4(C)[C@H]3CC[C@]12C`, the Potency in the assay with 7G8 is 11.2 µM (active). Further, the Potency entry in the assay with AA1029, in the assay on AS120, with ATS189, with ATS95, in the assay on C2A and with CP185 was “inactive” in each case. For the same molecule, the Potency result in the assay on CP191, in the assay on CP192, in the assay on CP194, in the assay with CP201, in the assay with CP203 and in the assay on CP211 was “inactive” in each case. Also, the Potency result in the assay with CP215, in the assay with CP217, in the assay on CP238, with CP247 and with CP252 was “inactive” in each case.

Regarding `CC(=O)Oc1cccc2c1C(=O)c1c(OC(C)=O)cc(C(=O)O)cc1C2=O`, the Potency entry with 7G8, in the assay on AA1029, in the assay on AS120, in the assay on ATS189, with ATS95 and in the assay on C2A was “inactive” each time. For the same molecule, the Potency entry with CP185, in the assay on CP191, in the assay on CP192, with CP194, in the assay on CP201 and in the assay with CP203 was “inactive” each time. Further, the Potency entry in the assay on CP215, in the assay on CP217, in the assay on CP237, in the assay with CP238, in the assay on CP247 and in the assay with CP250 was “inactive” in each case. For the same molecule, the Potency result in the assay with CP252 is “inactive”.

`CC[C@H]1OC(=O)[C@H](C)[C@@H](O[C@H]2C[C@@](C)(OC)[C@@H](O)[C@H](C)O2)C(C)[C@@H](O[C@@H]2O[C@H](C)C[C@H](N(C)C)[C@@H]2O)[C@](C)(OC)C[C@@H](C)C(=O)[C@H](C)[C@@H](O)[C@]1(C)O` (stereo not given in full): the Potency result in the assay on 7G8, in the assay on AA1029, in the assay with ATS189, with ATS95, with C2A and with CP185 was “inactive” each time. Further, the Potency entry in the assay with CP192, with CP201, with CP203, with CP238, in the assay with CP247 and with CP252 was “inactive” in each case. The Potency in the assay on CP237 is 7.94 µM (active).

As for `Cc1cccc(C)c1NC(=O)NC1=CCCN1C`, the Potency entry with 7G8, in the assay with AA1029, in the assay on ATS189, with ATS95, in the assay on C2A and in the assay with CP185 was “inactive” each time. Further, the Potency result in the assay on CP191, in the assay on CP192, in the assay with CP194, in the assay on CP201, with CP203 and in the assay with CP211 was “inactive” throughout. Moreover, the Potency entry with CP215, with CP217, in the assay on CP237, with CP238, in the assay on CP247 and in the assay with CP250 was “inactive” throughout. Further, in the assay with CP252, the Potency entry was “inactive”.

Take `CNC(=O)[C@H](Cc1c[nH]c2ccccc12)NC(=O)[C@@H](CC(=O)NO)CC(C)C`: the Potency in the assay on 7G8 is 11.2 µM (active). Besides, the Potency entry in the assay on AA1029, in the assay on ATS189, in the assay with CP201 and with CP252 was “inactive” each time.

For `Cn1c(=O)c2c(ncn2CCOC(=O)C(C)(C)Oc2ccc(Cl)cc2)n(C)c1=O`, the Potency result in the assay on 7G8, in the assay on CP192, in the assay on CP194, in the assay with CP201, in the assay on CP203 and with CP211 was “inactive” each time. Besides, the Potency result in the assay on CP215, in the assay on CP237 and in the assay on CP250 was “inactive” in each case.

In the case of `O=C(O[C@H]1CN2CCC1CC2)N1CCc2ccccc2[C@@H]1c1ccccc1`, in the assay on 7G8, the Potency was 5.62 µM (active). Also, the Potency result with AS120, in the assay on ATS189, with ATS95, with CP185, with CP192 and with CP201 was “inactive” in each case. For the same molecule, the Potency result in the assay on CP203, with CP217, in the assay with CP238, in the assay on CP250 and in the assay with CP252 was “inactive” throughout.

For the molecule `Nc1ccc(N=Nc2ccccc2)c(N)n1`, the Potency result in the assay on 7G8, in the assay with AA1029, with AS120, in the assay on ATS189, in the assay on ATS95 and with CP185 was “inactive” each time. Also, the Potency result in the assay on CP192, in the assay on CP194, in the assay with CP201, in the assay on CP203, in the assay on CP211 and in the assay with CP217 was “inactive” in each case. Besides, the Potency entry in the assay with CP237, with CP238, in the assay on CP247, in the assay on CP250 and with CP252 was “inactive” each time.

For `COC(=O)[C@@H](N)CS`, the Potency entry in the assay on 7G8, in the assay on AA1029, in the assay with AS120, in the assay with ATS189, in the assay on C2A and in the assay on CP185 was “inactive” throughout. The Potency result in the assay with CP191, in the assay with CP192, in the assay with CP194, with CP201, in the assay with CP203 and in the assay with CP211 was “inactive” throughout. The Potency entry in the assay with CP217, with CP237, in the assay with CP238, in the assay with CP247, in the assay on CP250 and in the assay with CP252 was “inactive” throughout.

The values above are taken from PubChem BioAssay (NCATS).
